# Data published in the supplement of paper PMC4466140.
# B1: unnamed (peptide)
# chain: DTIDNVKSKIQDKEG
# B2: unnamed (peptide)
# chain: FPPKRKPLLRPQRSD
# Biological target: AgAbp1
# Test: SPOT peptide array binding signal intensity (averaged, normalized) (arbitrary units (background-subtracted, floor 0; scale differs between SH3 domains)); higher = stronger binding of the SH3 domain to the peptide
# Summary of the method: (§1)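 GST-fused SH3 domains, from four yeast species, were produced in E. coli BL21(DE3) and captured on glutathione Sepharose. Membranes of cellulose carrying synthetic 15-mer peptides, in which cysteines had been replaced by serines, were exposed to each domain at 10 μg/ml overnight at 4°C in TBS-based blocking buffer. After anti-GST antibody, an HRP anti-mouse secondary and luminol, spots were imaged and quantified using Genespotter. Binding signal is normalized and background-subtracted spot intensity, averaged over replicates, in arbitrary units that differ between domains.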
row,Binder,SPOT peptide array binding signal intensity
1,B1,≤ 0
2,B2,766

# Biological target: AgBbc1
# Test: as above
# Summary of the method: as §1
row,Binder,SPOT peptide array binding signal intensity
1,B1,≤ 0
2,B2,332

# Biological target: AgBem1-D1
# Test: as above
# Summary of the method: as §1
row,Binder,SPOT peptide array binding signal intensity
1,B1,≤ 0
2,B2,170

# Biological target: AgBzz1-D1
# Test: as above
# Summary of the method: as §1
row,Binder,SPOT peptide array binding signal intensity
1,B1,≤ 0
2,B2,59

# Biological target: AgBzz1-D2
# Test: as above
# Summary of the method: as §1
row,Binder,SPOT peptide array binding signal intensity
1,B1,≤ 0
2,B2,81

# Biological target: AgCyk3
# Test: as above
# Summary of the method: as §1
row,Binder,SPOT peptide array binding signal intensity
1,B1,≤ 0
2,B2,3.5

# Biological target: AgFus1
# Test: as above
# Summary of the method: as §1
row,Binder,SPOT peptide array binding signal intensity
1,B1,≤ 0
2,B2,303

# Biological target: AgHof1
# Test: as above
# Summary of the method: as §1
row,Binder,SPOT peptide array binding signal intensity
1,B1,≤ 0
2,B2,156

# Biological target: AgHse1
# Test: as above
# Summary of the method: as §1
row,Binder,SPOT peptide array binding signal intensity
1,B1,4
2,B2,294

# Biological target: AgLsb1
# Test: as above
# Summary of the method: as §1
row,Binder,SPOT peptide array binding signal intensity
1,B1,≤ 0
2,B2,26.5

# Biological target: AgLsb4
# Test: as above
# Summary of the method: as §1
row,Binder,SPOT peptide array binding signal intensity
1,B1,≤ 0
2,B2,33.5

# Biological target: AgMyo5
# Test: as above
# Summary of the method: as §1
row,Binder,SPOT peptide array binding signal intensity
1,B1,≤ 0
2,B2,≤ 0

# Biological target: AgNbp2
# Test: as above
# Summary of the method: as §1
row,Binder,SPOT peptide array binding signal intensity
1,B1,≤ 0
2,B2,590

# Biological target: AgRvs167
# Test: as above
# Summary of the method: as §1
row,Binder,SPOT peptide array binding signal intensity
1,B1,0.5
2,B2,9

# Biological target: AgSho1
# Test: as above
# Summary of the method: as §1
row,Binder,SPOT peptide array binding signal intensity
1,B1,≤ 0
2,B2,45

# Biological target: AgSla1-D1-D2
# Test: as above
# Summary of the method: as §1
row,Binder,SPOT peptide array binding signal intensity
1,B1,≤ 0
2,B2,230

# Biological target: AgSla1-D3
# Test: as above
# Summary of the method: as §1
row,Binder,SPOT peptide array binding signal intensity
1,B1,≤ 0
2,B2,5

# Biological target: CaAbp1-D1
# Test: as above
# Summary of the method: as §1
row,Binder,SPOT peptide array binding signal intensity
1,B1,≤ 0
2,B2,1450

# Biological target: CaAbp1-D2
# Test: as above
# Summary of the method: as §1
row,Binder,SPOT peptide array binding signal intensity
1,B1,≤ 0
2,B2,2460

# Biological target: CaBbc1
# Test: as above
# Summary of the method: as §1
row,Binder,SPOT peptide array binding signal intensity
1,B1,≤ 0
2,B2,793

# Biological target: CaBem1-D1
# Test: as above
# Summary of the method: as §1
row,Binder,SPOT peptide array binding signal intensity
1,B1,≤ 0
2,B2,934

# Biological target: CaBzz1-D1
# Test: as above
# Summary of the method: as §1
row,Binder,SPOT peptide array binding signal intensity
1,B1,21
2,B2,257

# Biological target: CaBzz1-D2
# Test: as above
# Summary of the method: as §1
row,Binder,SPOT peptide array binding signal intensity
1,B1,≤ 0
2,B2,135

# Biological target: CaCyk3
# Test: as above
# Summary of the method: as §1
row,Binder,SPOT peptide array binding signal intensity
1,B1,≤ 0
2,B2,292

# Biological target: CaFus1
# Test: as above
# Summary of the method: as §1
row,Binder,SPOT peptide array binding signal intensity
1,B1,≤ 0
2,B2,589

# Biological target: CaHof1
# Test: as above
# Summary of the method: as §1
row,Binder,SPOT peptide array binding signal intensity
1,B1,≤ 0
2,B2,1.25

# Biological target: CaHse1
# Test: as above
# Summary of the method: as §1
row,Binder,SPOT peptide array binding signal intensity
1,B1,≤ 0
2,B2,57.2

# Biological target: CaLsb1
# Test: as above
# Summary of the method: as §1
row,Binder,SPOT peptide array binding signal intensity
1,B1,≤ 0
2,B2,≤ 0

# Biological target: CaLsb4
# Test: as above
# Summary of the method: as §1
row,Binder,SPOT peptide array binding signal intensity
1,B1,≤ 0
2,B2,1020

# Biological target: CaMyo5
# Test: as above
# Summary of the method: as §1
row,Binder,SPOT peptide array binding signal intensity
1,B1,≤ 0
2,B2,12

# Biological target: CaNbp2
# Test: as above
# Summary of the method: as §1
row,Binder,SPOT peptide array binding signal intensity
1,B1,≤ 0
2,B2,371

# Biological target: CaRvs167
# Test: as above
# Summary of the method: as §1
row,Binder,SPOT peptide array binding signal intensity
1,B1,2
2,B2,221

# Biological target: CaRvs167-3
# Test: as above
# Summary of the method: as §1
row,Binder,SPOT peptide array binding signal intensity
1,B1,2.5
2,B2,18.5

# Biological target: CaSho1
# Test: as above
# Summary of the method: as §1
row,Binder,SPOT peptide array binding signal intensity
1,B1,≤ 0
2,B2,245

# Biological target: CaSla1-D1-D2
# Test: as above
# Summary of the method: as §1
row,Binder,SPOT peptide array binding signal intensity
1,B1,≤ 0
2,B2,872

# Biological target: CaSla1-D3
# Test: as above
# Summary of the method: as §1
row,Binder,SPOT peptide array binding signal intensity
1,B1,≤ 0
2,B2,9.75

# Biological target: ScAbp1
# Test: as above
# Summary of the method: as §1
row,Binder,SPOT peptide array binding signal intensity
1,B1,≤ 0
2,B2,598

# Biological target: ScBbc1
# Test: as above
# Summary of the method: as §1
row,Binder,SPOT peptide array binding signal intensity
1,B1,≤ 0
2,B2,294

# Biological target: ScBem1-D1
# Test: as above
# Summary of the method: as §1
row,Binder,SPOT peptide array binding signal intensity
1,B1,≤ 0
2,B2,87

# Biological target: ScBzz1-D1
# Test: as above
# Summary of the method: as §1
row,Binder,SPOT peptide array binding signal intensity
1,B1,12
2,B2,10.5

# Biological target: ScBzz1-D2
# Test: as above
# Summary of the method: as §1
row,Binder,SPOT peptide array binding signal intensity
1,B1,≤ 0
2,B2,50

# Biological target: ScCyk3
# Test: as above
# Summary of the method: as §1
row,Binder,SPOT peptide array binding signal intensity
1,B1,≤ 0
2,B2,38

# Biological target: ScFus1
# Test: as above
# Summary of the method: as §1
row,Binder,SPOT peptide array binding signal intensity
1,B1,≤ 0
2,B2,138

# Biological target: ScHof1
# Test: as above
# Summary of the method: as §1
row,Binder,SPOT peptide array binding signal intensity
1,B1,≤ 0
2,B2,0.25

# Biological target: ScHse1
# Test: as above
# Summary of the method: as §1
row,Binder,SPOT peptide array binding signal intensity
1,B1,≤ 0
2,B2,1190

# Biological target: ScLsb1
# Test: as above
# Summary of the method: as §1
row,Binder,SPOT peptide array binding signal intensity
1,B1,≤ 0
2,B2,27.8

# Biological target: ScLsb2
# Test: as above
# Summary of the method: as §1
row,Binder,SPOT peptide array binding signal intensity
1,B1,≤ 0
2,B2,30

# Biological target: ScLsb3
# Test: as above
# Summary of the method: as §1
row,Binder,SPOT peptide array binding signal intensity
1,B1,≤ 0
2,B2,2030

# Biological target: ScLsb4
# Test: as above
# Summary of the method: as §1
row,Binder,SPOT peptide array binding signal intensity
1,B1,≤ 0
2,B2,71

# Biological target: ScMyo3
# Test: as above
# Summary of the method: as §1
row,Binder,SPOT peptide array binding signal intensity
1,B1,≤ 0
2,B2,7.75

# Biological target: ScMyo5
# Test: as above
# Summary of the method: as §1
row,Binder,SPOT peptide array binding signal intensity
1,B1,1
2,B2,2.75

# Biological target: ScNbp2
# Test: as above
# Summary of the method: as §1
row,Binder,SPOT peptide array binding signal intensity
1,B1,≤ 0
2,B2,761

# Biological target: ScPex13
# Test: as above
# Summary of the method: as §1
row,Binder,SPOT peptide array binding signal intensity
1,B1,≤ 0
2,B2,52.5

# Biological target: ScRvs167
# Test: as above
# Summary of the method: as §1
row,Binder,SPOT peptide array binding signal intensity
1,B1,≤ 0
2,B2,410

# Biological target: ScSho1
# Test: as above
# Summary of the method: as §1
row,Binder,SPOT peptide array binding signal intensity
1,B1,≤ 0
2,B2,1040

# Biological target: ScSla1-D1-D2
# Test: as above
# Summary of the method: as §1
row,Binder,SPOT peptide array binding signal intensity
1,B1,≤ 0
2,B2,1030

# Biological target: ScSla1-D3
# Test: as above
# Summary of the method: as §1
row,Binder,SPOT peptide array binding signal intensity
1,B1,≤ 0
2,B2,16

# Biological target: SpAbp1-D1
# Test: as above
# Summary of the method: as §1
row,Binder,SPOT peptide array binding signal intensity
1,B1,≤ 0
2,B2,874

# Biological target: SpBbc1
# Test: as above
# Summary of the method: as §1
row,Binder,SPOT peptide array binding signal intensity
1,B1,≤ 0
2,B2,37

# Biological target: SpBzz1-D1
# Test: as above
# Summary of the method: as §1
row,Binder,SPOT peptide array binding signal intensity
1,B1,≤ 0
2,B2,444

# Biological target: SpBzz1-D2
# Test: as above
# Summary of the method: as §1
row,Binder,SPOT peptide array binding signal intensity
1,B2,0.5

# Biological target: SpCyk3
# Test: as above
# Summary of the method: as §1
row,Binder,SPOT peptide array binding signal intensity
1,B2,5

# Biological target: SpHof1
# Test: as above
# Summary of the method: as §1
row,Binder,SPOT peptide array binding signal intensity
1,B2,182

# Biological target: SpHof1-2
# Test: as above
# Summary of the method: as §1
row,Binder,SPOT peptide array binding signal intensity
1,B2,16.8

# Biological target: SpHof1-3
# Test: as above
# Summary of the method: as §1
row,Binder,SPOT peptide array binding signal intensity
1,B2,285

# Biological target: SpHse1
# Test: as above
# Summary of the method: as §1
row,Binder,SPOT peptide array binding signal intensity
1,B2,326

# Biological target: SpLsb1
# Test: as above
# Summary of the method: as §1
row,Binder,SPOT peptide array binding signal intensity
1,B2,153

# Biological target: SpLsb4
# Test: as above
# Summary of the method: as §1
row,Binder,SPOT peptide array binding signal intensity
1,B2,1630

# Biological target: SpMyo1
# Test: as above
# Summary of the method: as §1
row,Binder,SPOT peptide array binding signal intensity
1,B2,22.8

# Biological target: SpNbp2
# Test: as above
# Summary of the method: as §1
row,Binder,SPOT peptide array binding signal intensity
1,B2,286

# Biological target: SpPex13
# Test: as above
# Summary of the method: as §1
row,Binder,SPOT peptide array binding signal intensity
1,B2,26

# Biological target: SpRvs167
# Test: as above
# Summary of the method: as §1
row,Binder,SPOT peptide array binding signal intensity
1,B2,536

# Biological target: SpSla1-D1-D2
# Test: as above
# Summary of the method: as §1
row,Binder,SPOT peptide array binding signal intensity
1,B2,2

# Biological target: SpSla1-D3
# Test: as above
# Summary of the method: as §1
row,Binder,SPOT peptide array binding signal intensity
1,B2,3
